Shown are actives, neighbours in structure and some others; about 6.3% of the full set was active somewhere.
RORgamma inh: qHTS for inhibitors of ROR gamma transcriptional activity. Nuclear receptor ROR-gamma (Mus musculus), P51450. Drosophila S2 Gal4-RORgamma UAS-luciferase reporter, 20 h. Potency, µM (titrated, usually from 53.6 µM), for inactives: top-dose activity change, negative = inhibition, actives largely listed as inhibitors. 310,000 tested, 5.4% active. AID 2551, 2010; note: % is set by controls: 0 for no effect and ±100 for the full control effect; nearly all actives have a fitted effect of over 60% in size
Target sequence (P51450 whole entry, looked up, the tested form may be a part): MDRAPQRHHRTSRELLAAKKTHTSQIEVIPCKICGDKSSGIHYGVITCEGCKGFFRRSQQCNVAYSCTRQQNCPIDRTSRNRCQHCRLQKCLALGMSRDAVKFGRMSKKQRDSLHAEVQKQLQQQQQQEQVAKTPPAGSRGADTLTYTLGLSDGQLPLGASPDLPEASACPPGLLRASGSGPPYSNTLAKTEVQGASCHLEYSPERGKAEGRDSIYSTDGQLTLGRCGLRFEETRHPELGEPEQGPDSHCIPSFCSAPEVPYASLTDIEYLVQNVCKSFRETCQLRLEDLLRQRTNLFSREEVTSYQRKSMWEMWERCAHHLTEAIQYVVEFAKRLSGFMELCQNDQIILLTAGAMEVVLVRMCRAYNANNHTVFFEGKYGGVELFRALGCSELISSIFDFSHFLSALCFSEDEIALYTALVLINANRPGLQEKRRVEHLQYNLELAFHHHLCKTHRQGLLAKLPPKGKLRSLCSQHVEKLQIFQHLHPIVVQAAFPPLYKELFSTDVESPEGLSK
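Using a luciferase readout, inhibitors were identified by reduced reporter activity in Drosophila cells coexpressing a copper-inducible Gal4–ROR gamma fusion and UAS-driven Photinus luciferase, incubated 20 hr after 700 uM copper sulfate.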
TGFb SMAD3 inh: qHTS for Inhibitors of TGF-b; HepG2 CAGA-GFP TGF-b/SMAD3 reporter, GFP fluorescence, 18 h; TGF-beta stimulated, 500 pg/mL final; Potency, µM (series often up to 46.1 µM), inactives show at the top dose activity, negative = inhibition, usual class: inhibitors; 410,000 tested, 1.2% active; AID 588855, 2011; note: % is set by controls: 0 for no effect and ±100 for the full control effect; nearly all actives have a fitted effect of over 65% in size
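Smad-responsive CAGA-GFP expression was quantified in HEPG2 cells exposed to compounds and 500 pg/mL final TGF-beta for 18 h at 37 degrees C; unstimulated wells defined full inhibition.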
VP16 counter: VP16 counterscreen qHTS for inhibitors of ROR gamma transcriptional activity. AID 2546, 2010. Drosophila S2 Gal4-VP16 UAS-luciferase, luminescence, 20 h. 310,000 tested, 3.5% active. Potency, µM (doses to about 53.6 µM), for inactives: at the highest dose activity, negative = inhibition, actives largely listed as inhibitors;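 note: Gal4-VP16 expression switched on by copper sulfate through the metallothionein promoter; % is set by controls: 0 for no effect and ±100 for the full control effect; nearly all actives have a fitted effect of over 50% in size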
HepG2 tox: qHTS for Inhibitors of TGF-b: Cytotox Counterscreen; HepG2 CAGA-GFP viability, ATP luminescence, 18 h; Potency, µM (doses to about 46.1 µM), without a hit: at the top dose activity change, negative = cytotoxicity, hits mostly cytotoxic; 410,000 tested, 0.76% active
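HepG2 CAGA-GFP cells (1000/well, DMEM with 1% FBS) received compound, then TGF-beta at 500 pg/mL final, and were incubated 18 hours at 37 degrees C. Viability was read by CellTiter-Glo luminescence. Media-only wells were set as complete cell-killing and DMSO as no toxicity.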
ATXN2 expr inh: Primary qHTS for Inhibitors of ATXN expression. HEK-293 ATXN2-luciferase reporter, luminescence, 24 h. Potency, µM (top dose mostly 57 µM), for the others: at the highest dose activity change, negative = inhibition, usual class: inhibitors. 360,000 tested, 0.72% active. AID 1745845, 2022; note: % is set by controls: 0 for no effect and ±100 for the full control effect; nearly all actives have a fitted effect of over 55% in size
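ATXN2-luciferase reporter cells (luciferase flanked by upstream and downstream ATXN2 gene portions) were treated 24 h at 37 °C with compounds at up to 57 uM. SteadyGlo luminescence gave expression; GF-AFC fluorescence gave viability.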
S2 tox: Viability Counterscreen for Primary qHTS for Inhibitors of ATXN expression. S2 cells (HEK-293 line with an ATXN2-luciferase reporter) viability, CellTiter-Fluor protease fluorescence, 24 h. Potency, µM (titrated, usually from 56.7 µM), actives largely listed as cytotoxic. 400,000 tested, 0.49% active. AID 651635, 2014; note: nearly all actives have a fitted effect of over 40% in size
* hit, by the source's call; i = inactive; ? = inconclusive; . = no result shown; ! = a repeat was not active; [ ] = another dose, or the depositor's remark. Calls come from the whole dose curve; as a rule, active = well fitted curve in the direction sought with a large enough effect; inconclusive = small, poorly fitted or top-dose-only effect, or another doubt; inactive = no such curve, though single readings can be large; an effect the other way counts as inactive or inconclusive. Potency is the fitted concentration of half-maximal effect.

SMILES	RORgamma inh	TGFb SMAD3 inh	VP16 counter	HepG2 tox	ATXN2 expr inh	S2 tox
BrCC1C[n+]2c(SCc3ccccc3)nc3sc4c(c3c2O1)CCCC4 (stereo not drawn)	?	17%	3%	-31%	33%	i
CC(C)[C@@]1(NC(=O)[C@H]2CC3c4cccc5[nH]cc(c45)C[C@H]3N(C)C2)O[C@@]2(O)C3CCCN3C(=O)[C@@H](Cc3ccccc3)N2C1=O (stereo partly drawn)	25%[10 µM]	.	-3%	.	.	.
O=c1[nH]c2ccccc2n1C1CCN(C(CCc2ccccc2)c2nnnn2C2CCCC2)CC1 (stereo not drawn)	.	?	.	-30%	25µM*	?
C[C@@H](N)[C@@H](O)c1ccc(O)c(O)c1	-21%[10 µM]	.	-5%	.	.	.
N#CN=C1SCCN1Cc1ccc(Cl)nc1	18%	.	1%	.	.	.
Cc1noc(C)c1C(=O)N1CCC2(CCCN(CC(C)C)C2)CC1	-9%	.	-10%	.	.	.
COC(=O)C1=C(c2ccc(F)cc2OCc2ccccc2)C[C@@H]2CC[C@H]1N2C(=O)NC1CCN(Cc2ccccc2)CC1	.	?	.	-32%	?	14µM*
O=c1[nH]c(=S)n(C2CC2)c(O)c1/C=N/Nc1ccccc1	13%	-4%	1%	-4%	2%	i
CNC(=O)Oc1ccc(-c2cn3cc(Cl)ccc3n2)cc1	6.3µM*	-19%	?	-26%	7%	?
COC(=O)C1=C(c2ccccc2OCc2ccccc2)C[C@@H]2CC[C@H]1N2C(=O)NC1CCN(Cc2ccccc2)CC1	.	?	.	-10%	?	?
O=C(N/N=C/c1c(O)n(C2CCCCC2)c(=S)[nH]c1=O)c1ccccc1	5.6µM*	23%	?	-1%	15%	i
Oc1cccc2nc3ccccc3nc12	?	?	5µM*	-28%	-13%	?
O=C(c1ccc(Cl)cc1)C1CCCN(Cc2ccc3c(c2)OCCO3)C1 (stereo not drawn)	-1%	0%	3%	6%	?	i
CC[C@@]1(O)C(=O)OCc2c1cc1n(c2=O)-c2cc3ccccc3nc2C1	0.13µM*	.	?	.	.	.
O=C(Nc1ccc(OC(F)(F)F)cc1)Oc1ccccc1N1CCOCC1	-19%	?	-5%	-65%	-25%	i
CC1O[C@@H](OC2CC(O)[C@@]3(CO)C4C(O)C[C@@]5(C)C(C6=CC(=O)OC6)CC[C@]5(O)C4CC[C@]3(O)C2)C(O)C(O)C1O (stereo partly drawn)	-17%	.	2%	.	.	.
c1ccc(N2CC3(CCNCC3)C2)nc1	-18%	.	-8%	.	.	.
NC(Cc1ccc(Cl)cc1)c1csc(Nc2cnccn2)n1 (stereo not drawn)	.	-29%	.	-49%	?	?
O=C(C1CCCN(S(=O)(=O)c2cccc3nsnc23)C1)N1CCN(c2cccc(Cl)c2)CC1 (stereo not drawn)	.	?	.	-9%	-35%	i
CC(=O)OC1CC(OC(C)=O)[C@]2(C)C(CC(OC(C)=O)[C@]3(C)C2CC[C@@]2(C)C(c4ccoc4)C[C@H]4O[C@]432)C1(C)C (stereo partly drawn)	?	.	-8%	.	.	.
C#CC(O)(C=CCl)CC (stereo not drawn)	.	.	.	.	5%	i
CCOc1cc2[nH]c(=S)n(CCCC(=O)N3CCC4(CC3)OCCO4)c(=O)c2cc1OCC	?	-11%	20µM*	6%	10%	i
COc1ccccc1CN1CC[C@@]2(CCCN(C(=O)Oc3ccccc3)C2)C1	24%	.	-22%	.	.	.
CCOC(=O)CC(SP(=O)(OC)OC)C(=O)OCC (stereo not drawn)	0%	.	-14%	.	.	.
Cc1c2ccncc2c(C)c2c1[nH]c1ccccc12	10µM*	?	5.6µM*	13µM*	14µM*	?
SMILES	RORgamma inh	TGFb SMAD3 inh	VP16 counter	HepG2 tox	ATXN2 expr inh	S2 tox
O=C1C=C2C(=CCOC2O)O1 (stereo not drawn)	1.1µM*	.	0.89µM*	.	.	.
CCCCc1ncc(CN2CCCC(C(=O)c3ccc(SC)cc3)C2)[nH]1 (stereo not drawn)	11µM*	-6%	-25%	-16%	-27%	i
O=C1CCC[C@@H]2[C@H]3CCCN4CCC[C@@H](CN12)[C@@H]34	.	.	.	.	-1%	.
COc1ccc(CC(N)c2csc(NC(=O)Nc3ccccc3Oc3ccccc3)n2)cc1 (stereo not drawn)	.	?	.	10µM*	?	.
O=c1[nH]c(=S)[nH]c(O)c1N=Nc1cc2c(cc1[N+](=O)[O-])OCO2	-39%	3%	-3%	0%	-36%	?
COc1cc(C=O)ccc1OC(=O)Nc1ccccc1	.	0%	.	-176%	26%	i
CNC(C)CC1CCCCC1 (stereo not drawn)	.	.	.	.	.	i
CN[C@H]1C[C@@H](N)[C@H](O)[C@@H](O[C@@H]2O[C@H](CO)[C@H](O)[C@@H]3OC4(O[C@H]23)O[C@H](C(N)CO)[C@H](O)[C@H](O)[C@H]4O)[C@@H]1O (stereo partly drawn)	.	.	.	.	.	i
O=C(Cn1c(=O)oc2cc(S(=O)(=O)NCc3ccccc3)ccc21)NCc1ccccc1Cl	.	?	.	-64%	.	.
COC(=O)C1=C(c2cccc(OCc3ccccc3)c2)C[C@@H]2CC[C@H]1N2C(=O)NC1CCN(Cc2ccccc2)CC1	.	?	.	13µM*	?	.
CCC(=O)C(CCN(C)C)(c1ccccc1)c1ccccc1	.	.	.	.	-17%	i
Cc1cccc(N)c1C	-8%	.	10%	.	.	.
O=C(N/N=C/c1c(O)n(CCc2ccccc2)c(=O)[nH]c1=O)c1ccccc1	14µM*	2%	-9%	8%	-12%	?

High-throughput results from PubChem BioAssay.
